Drawing on PubChem BioAssay (EPA / NIEHS), this text covers outcome and AC50 for 23 compounds.

The structures appear in SMILES notation. Activity calls are given as the source filed them. Rule for the calls: active = hit-call score of the fitted dose curve at least 0.9, where 1 is the maximum; inactive = score below 0.9.

The test in a line: CCTE_Shafer_MEA_dev_burst_duration_mean: CCTE's Neural Network Formation Assay for Mean Burst Duration, Shafer Lab (AID 2284045).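 For AC50: curve fitted for loss meaning shorter burst duration than DMSO.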 The protocol: CCTE_Shafer_MEA_dev assay is conducted using Axion Biosystems 48 well microelectrode array (MEA) plates and Maestro recording system. Each well of the MEA plate contains a grid of 16 microelectrodes embedded in the culture surface. Electrically active cells, such as neurons, can be cultured over the electrodes, and electrical activity in these cells can be recorded extracellularly. The spontaneous firing of neurons is captured from each electrode on a microsecond timescale providing both temporally and spatially precise data. […] The CCTE_Shafer_MEA_dev assay uses primary cultures of rat cortical neurons. Recordings are made on days post-plating 5, 7, 9 and 12. As these cultures mature over time, neural networks develop functional activity and form cohesive networks in which electrical activity can be highly coordinated. CCTE_Shafer_MEA_dev_burst_duration_mean is 1 of 19 assay components of the CCTE_Shafer_MEA_dev assay. It measures the average time interval from the first spike (action potential firing) to the last spike in a singe-electrode burst (temporally-clustered group of spikes) during a recording in a microelectrode array (MEA) using Axion Biosystems Maestro 768 channel amplifier with the AxIS adaptive spike detector. The mean burst duration is averaged across the actively bursting electrodes to report a well-mean value. To collapse across multiple recordings made on days post-plating 5, 7, 9 and 12, the trapezoidal area-under-the-curve of the component is calculated.Data from the assay component CCTE_Shafer_MEA_dev_burst_duration_mean was analyzed into 1 assay endpoint. This assay endpoint, CCTE_Shafer_MEA_dev_burst_duration_mean, was analyzed in the negative analysis fitting direction relative to DMSO as the negative control and baseline of activity. Using a type of functional reporter, gain or loss-of-signal activity can be used to understand electrical activity.
On the day prior to culture, each well was coated thoroughly with 150 uL of 0.05% polyethyleneimine (PEI, Sigma Cat P3143) in 50 mM HEPES (Sigma Cat H7523) at a pH of 8. The plate was incubated at 37C for one hour. PEI was rinsed out with 500 uL of sterile water three times. Plates were stored at 4C until the day of culture. This culture was plated at a seeding density of 1.5 x 10^5 cells/well on a 48-well MEA plate, prepared as described above. Cells were administered via a 25 uL media/laminin ([…]; Sigma Cat L2020-1MG) drop directly onto the microelectrode array, as adding the cells with the laminin results in better attachment than pre-coating with laminin. After 2 hours, an additional 475 uL of cortical media was added and the cells returned to the incubator. Exposure starts at day 0 of plating and is continued over twelve days of network development until the experiment is terminated. Cells are fed with fresh medium on DIV 5 and 9, following the recordings on those days. The entire volume of media in the well is exchanged and any vehicle or compound treatment is renewed. Complete details are found in OP-NHEERL/ISTD/SBB/TJS/2015-03-r0 (available on request, email shafer.tim@epa.gov). Measurement of the electrical activity is non-invasive, and recordings can be made from the same plate over multiple different days of the culture. In cortical neurons, this allows for the measurement of extracellular action potentials over the period during which networks form in the MEA plate.
Consider `FC(F)(F)C(F)(F)C(F)(F)C(F)(F)C(F)(F)C(F)(F)CC1CO1` (stereo not drawn), for which the compound was called inactive.

For the compound `OCC(F)(F)C(F)(F)C(F)(F)C(F)(F)C(F)(F)C(F)F`, the outcome was inactive.

As for `O=P(O)(O)OCCC(F)(F)C(F)(F)C(F)(F)C(F)(F)C(F)(F)C(F)(F)F`, the outcome was inactive.

On to `OCC(F)(F)C(F)(F)C(F)(F)F`, for which the outcome was inactive.

Take `O=S(=O)(OCC(F)F)C(F)(F)F`: the compound was classed as inactive.

As for `FC(F)(F)C(F)(F)C(F)(F)C(F)(F)C(F)(F)CCI`, the outcome was inactive.

In the case of `FC(F)(F)C(F)(F)CNCC(F)(F)C(F)(F)F`, the compound was called inactive.

For the compound `N=C(N)C(F)(F)C(F)(F)C(F)(F)C(F)(F)C(F)(F)C(F)(F)C(F)(F)F`, the result was inactive.

As to `OCC(F)(F)C(F)(F)C(F)(F)C(F)F`, the call was inactive.

Turning to `CC(CCl)OP(=O)(OC(C)CCl)OC(C)CCl` (stereo not drawn), the call was inactive.

In the case of `O=C(O)C(F)(F)C(F)(F)C(F)(F)C(F)(F)C(F)(F)C(F)(F)C(F)(F)C(F)(F)C(F)(F)C(F)F`, the call was inactive.

Turning to `O=C(O)C(F)(F)C(F)(F)C(F)(F)F`, the outcome was inactive.

Take `O=S(=O)(OCCOC(F)(F)F)C(F)(F)F`: the outcome was inactive.

Take `O=C(O)C(F)(F)C(F)(F)C(F)F`: the compound was classed as inactive.

Take `O=C(O)C=C(C(F)(F)F)C(F)(F)F`: the compound was called inactive.

In the case of `NC(=O)C(F)(F)C(F)(F)C(F)(F)C(F)(F)F`, the call was inactive.

For the compound `OC[C@@H](O)[C@@H](O)[C@H](O)[C@@H](O)CO`, the outcome was inactive.

Regarding `O=C(O)C(F)(F)C(F)(F)C(F)(F)C(F)(F)C(F)(F)C(F)(F)C(F)(F)C(F)(F)Cl`, the call was inactive.

As for `C=CC(=O)OCC(F)(F)C(F)(F)C(F)(F)C(F)(F)COC(=O)C=C`, the concentration at half-maximal activity (AC50) is 2870 nM (active).

Turning to `COC(=O)CCC(F)(F)C(F)(F)C(F)(F)C(F)(F)F`, the outcome was inactive.

`OCCCC(F)(F)C(F)(F)C(F)(F)F`: the outcome was inactive.

Regarding `CC(C)(C)C(=O)CC(=O)C(F)(F)C(F)(F)C(F)(F)F`, the call was inactive.

Turning to `Cc1ccc(S(=O)(=O)OCC(F)(F)C(F)(F)C(F)(F)C(F)(F)C(F)(F)C(F)F)cc1`, the compound was called inactive.

In general, AC50 refers to the concentration giving half of the maximal activity seen.
